APE1 inh: inhibitors of human APE1 endonuclease; P27695; recombinant APE1, TAMRA/BHQ-2 abasic DNA cleavage fluorescence; Potency, µM (titrated, usually from 65.8 µM), for inactives: at the highest dose activity change, negative = inhibition, hits mostly inhibitors; 350,000 compounds, 0.35% hits; AID 2517;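 further: plate controls were vehicle for no effect and reference inhibitor for full effect; nearly all actives have a fitted effect of over 55% in size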
Target sequence (P27695 whole entry, looked up): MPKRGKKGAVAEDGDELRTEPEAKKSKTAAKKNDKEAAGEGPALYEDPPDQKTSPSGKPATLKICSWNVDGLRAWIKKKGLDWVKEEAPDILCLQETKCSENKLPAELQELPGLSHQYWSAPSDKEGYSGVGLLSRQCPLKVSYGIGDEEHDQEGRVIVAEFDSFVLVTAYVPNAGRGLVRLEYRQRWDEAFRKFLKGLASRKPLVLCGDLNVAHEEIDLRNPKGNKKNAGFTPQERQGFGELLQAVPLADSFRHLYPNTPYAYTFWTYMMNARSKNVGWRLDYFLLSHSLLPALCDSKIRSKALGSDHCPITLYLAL
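Step 1: APE1 (0.75 nM) with compound, 15 min RT. Step 2: add 50 nM fluorophore/quencher THF duplex. Step 3: three fluorescence reads 60 s apart (525/598 nm); read 3 minus read 1 = reaction progress.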
POLH inh: DNA polymerase eta (human) inhibition | Q9Y253 | recombinant Pol eta, fluorescent DNA replication assay | Potency, µM (highest dose often 114 µM), for inactives: at the highest dose activity change, negative = inhibition, hits mostly inhibitors | 390,000 compounds, 1.2% hits | AID 588591; further: on the % scale 0 is the no-effect control and ±100 the full control effect
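Pol eta (10 nM) was preincubated with compounds for 15 min at room temperature, after which fluorescent replication substrate (50 nM final) was added to start the reaction. Fluorescence was read kinetically at 0 and 10 min.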
L3MBTL1 inh: inhibitors of human L3MBTL1; AID 485360; 230,000 compounds, 0.66% hits; AlphaScreen L3MBTL1–H3K9me1 peptide binding; Q9Y468; Potency, µM (series often up to 57.1 µM), for inactives: at the top dose activity, negative = inhibition, usual class: inhibitors; further: on the % scale 0 is the no-effect control and ±100 the full control effect; nearly all actives have a fitted effect of over 60% in size
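First, the protein-peptide complex forms for 30 min at room temperature (L3MBTL1 50 nM, biotinylated H3K9me1 peptide 75 nM). Next, compounds are pin-transferred and incubated 30 min. Finally, AlphaScreen beads are added and read after 30 min.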
Pol iota inh: DNA polymerase iota (human) inhibition; 390,000 compounds, 1% hits; Q9UNA4; Potency, µM (top dose mostly 115 µM), inactives show at the top dose activity, negative = inhibition, usual class: inhibitors; Pol iota fluorescent replication assay, 10 min
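Pol iota at 10 nM preincubated 15 min with compounds at room temperature; reaction started with fluorescent substrate, 50 nM final. Fluorescence read kinetically at 0 and 10 min; buffer-only wells as negative control.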
POLB inh: DNA polymerase beta (human) inhibition; AID 485314; Potency, µM (series often up to 114 µM), for inactives: at the top dose activity change, negative = inhibition, usual class: inhibitors; Pol beta primer extension/strand displacement, fluorescence kinetic; 340,000 compounds, 1.3% hits; further: on the % scale 0 is the no-effect control and ±100 the full control effect
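Pol beta (10 nM) and compounds were preincubated 15 min at room temperature, then 50 nM substrate (final) started primer extension/strand displacement. Reads were taken at 0 and 10 min; concentration-response data were fitted to a four-parameter Hill equation.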
Pol kappa inh: DNA polymerase kappa (human) inhibition; 400,000 compounds, 0.53% hits; purified Pol kappa, fluorescent DNA synthesis assay, 10 min; Q9UBT6; AID 588579; Potency, µM (titrated, usually from 107 µM), for inactives: at the top dose activity, negative = inhibition, hits mostly inhibitors; further: on the % scale 0 is the no-effect control and ±100 the full control effect
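Enzyme at 10 nM met test compounds for 15 min at room temperature. Substrate addition (50 nM final) began the reaction, which was monitored by fluorescence at 0 and 10 min.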
Numbers without * were called inactive; ? = inconclusive; / = no result given; ! = repeats disagree; [ ] = another dose, or the depositor's remark. An excerpt weighted towards active compounds, which were near 2.5% of everything screened. The call rests on the fitted dose curve; in most records, active means well fitted curve in the direction sought with a large enough effect; inconclusive means small, poorly fitted or top-dose-only effect, or another doubt; inactive means no such curve, though single readings can be large; an effect the other way counts as inactive or inconclusive. Potency means the concentration at half of the fitted maximal effect.

SMILES	APE1 inh	POLH inh	L3MBTL1 inh	Pol iota inh	POLB inh	Pol kappa inh
CSCC(C)N1CCC(n2nccc2NC(=O)c2ccc3c(c2)OCO3)CC1 (configuration not stated)	22%	-19%	/	61%	8%	0%
Cc1nn(Cc2ccc(Cl)c(Cl)c2)c(C)c1NC(=O)c1cc(-c2ccco2)on1	-1%	-4%	-21%	12%	45µM*	-24%
CC1=C(\C=C/C(C)=C/C=C\C(C)=C\C(=O)O)C(C)(C)CCC1	-6%	/	/	/	/	4%[19.4 µM]
CC(OC(=O)c1ccc(-n2cnnn2)cc1)C(=O)Nc1ccccc1F (configuration not stated)	8%	1%	0%	11%	/	-7%
CC12CN3CC(C)(CN(C1)C3c1ccc3ccccc3c1O)C2=O (configuration not stated)	12%	-9%	1%	79µM*	12%	-6%
O=C(Nc1nc2c(F)cc(F)cc2s1)c1ccc(S(=O)(=O)N2CCc3ccccc32)cc1	/	-11%	/	?	32µM*	-11%[60.1 µM]
CC(C)=CCc1c(O)cc2oc3c(CC=C(C)C)c(O)c(O)c(CC=C(C)C)c3c(=O)c2c1O	?	40µM*	/	?	45µM*	79µM*
CC1=CC2=NC(=O)/C(=C\c3cccn3CCOc3ccccc3C)C(=N)N2O1	6%	-11%	/	?	-3%	-5%[60.1 µM]
Cc1cccn2c(=O)c3cc(C(=O)NC4CCCCC4)c(=N)n(Cc4ccccc4)c3nc12	9.5µM*	-21%	/	70%	-23%	-5%
Cc1ccc(-c2n[nH]c(=S)n2/N=C/C=C/c2ccccc2[N+](=O)[O-])cc1	3%	?	/	?	32µM*	-12%
NC1CCc2ccccc21 (configuration not stated)	/	/	/	-1%	/	1%
Cc1cccn2c(=O)c(-c3nnn[nH]3)cnc12	/	/	/	/	/	2%[19.4 µM]
CCOC(=O)c1c(NC(=O)CCCOc2ccc(C(C)(C)C)cc2)sc2c1CCC2	/	-6%	/	-27%	26%	-15%
O=C(OCc1nnc(-c2ccccc2)o1)c1ccc([N+](=O)[O-])s1	?	56µM*	?	?	/	-33%
CCc1ccc2c(c1)C(NC(C)=O)C(=O)N2CCN1CCOCC1 (configuration not stated)	-28%	?	/	2.2µM*	8%	-5%
CC(C)OC(=O)Nc1ccc2nc(-c3cscn3)[nH]c2c1	/	/	/	/	/	0%[19.4 µM]
CCOC(=O)c1cc2c(=O)n3ccccc3nc2n(Cc2ccco2)c1=NC(=O)c1cccnc1	-10%	?	-5%	?	18µM*	-38%
Nc1nc(SCC(=O)Nc2ncc(Cl)cc2Cl)n[nH]1	-7%	?	-9%	79µM*	/	-41%
Cc1ccc(/C=N/NC(=O)c2cc(-c3ccncc3)nc3ccccc23)o1	14%	-4%	/	23%	1%	-7%
O=c1c(-c2cc(F)cc(F)c2)nc2cnc(N3CCNCC3)nc2n1Cc1cccs1	0%	/	/	/	/	28µM*
Cc1ccc(NC(=O)c2ccc([N+](=O)[O-])o2)cc1C	-4%	4%	-23%	?	-21%	-18%
Cc1c(Cl)cccc1NC(=O)CCS(=O)(=O)c1ccc(Br)s1	/	-7%	/	-16%	50µM*	?
COc1ccccc1Nc1nn2c(=O)c3ccc(C(=O)NCCCOC(C)C)cc3nc2s1	/	?	/	?	45µM*	-15%
CC(C)OC(=O)C(C(=O)OC(C)C)=C1SC=CS1	/	/	/	/	/	-1%[60.1 µM]
COc1ccc(N2CCN(C(=O)NC3CCCCC3)CC2)cc1	0%	?	-15%	89µM*	-2%	-3%
SMILES	APE1 inh	POLH inh	L3MBTL1 inh	Pol iota inh	POLB inh	Pol kappa inh
CCOc1ccc(C(=O)NC(=S)Nc2ccccn2)cc1[N+](=O)[O-]	15%	-4%	-7%	-2%	9%	-11%
O=C(Nc1cccc(C(=O)O)c1)/C(=C\c1ccco1)NC(=O)c1ccccc1Cl	3%	-13%	/	?	2%	35µM*
COc1ccc(-c2nc3cc(NC(=O)c4ccc(C)cc4)ccc3o2)cc1Cl	/	2%	/	-4%	-3%	-13%
CCOc1ccccc1NC(=O)c1cc2cc3cc(C)ccc3nc2s1	/	-12%	/	5%	-21%	-4%[60.1 µM]
COc1ccc(-c2nnc(SCC(=O)Nc3ccc(C(=O)O)cc3)n2-c2ccc(Cl)cc2)cc1	-2%	-4%	/	-6%	?	6%
Cc1ccc(S(=O)(=O)N2CN(CC3CCCO3)c3nc4ccccc4nc32)c(C)c1 (configuration not stated)	-10%	-18%	/	71µM*	-8%	-18%
Cc1cccc(C)c1-n1cccc1/C=C1/C(=N)N2C(=NC1=O)SN=C2S(C)(=O)=O	-1%	79µM*	/	65%	?	-7%
COC(=O)c1ccc(COc2ccccc2/C=N/Nc2cccc(C(=O)O)c2)cc1	-8%	79µM*	-14%	?	-3%	?
c1coc(-c2nc(-c3ccco3)c(-c3ccco3)nc2-c2ccco2)c1	1.4µM*	4µM*	10µM*	?	2.5µM*	8.9µM*
Cc1ccc(S(=O)(=O)CCC(=O)Nc2sccc2C(N)=O)cc1	6%	28µM*	?	?	/	?
CCCCC/C=C/C=C1/C(=O)C=C[C@@H]1C/C=C\CCCC(=O)O	?	/	/	/	/	3.2µM*!
O=C(Oc1c(CN2CCOCC2)cc(Cl)c2cccnc12)c1cccs1	-5%	-17%	-85%	194%	0%	-6%
O=C(CN1C(=O)S/C(=C\c2cc(Cl)c(O)c(Cl)c2)C1=O)Nc1ccccc1	-11%	?	-5%	?	13%	-18%
O=C(Nc1nnc(S(=O)(=O)N2CCCCC2)s1)c1cccc(Br)c1	8%	45µM*	?	?	-19%	-17%
Cc1ccc(NC(=O)C2CCN(S(=O)(=O)c3ccc4c(c3)CCCN4C(=O)C3CCC3)CC2)cc1	/	-11%	/	0%	-2%	-10%[60.1 µM]
O=C(CCCN1C(=O)S/C(=C/C=C/c2ccccc2)C1=O)Nc1ccc(C(=O)O)cc1	-1%	89µM*	/	?	79%	-13%
COc1ccc(C(=O)c2cn(CC(=O)Nc3cc(OC)cc(OC)c3)c3ccc(OC)cc3c2=O)cc1	26%	79µM*	-1%	?	-26%	-23%
CC(C)c1ccc(OCc2cc(=O)n3c(-c4ccccc4)csc3n2)cc1	/	?	/	?	20µM*	-24%
CN1C(=O)/C(=C/c2coc3ccc(O)cc3c2=O)SC1=S	4%	6%	-5%	-17%	-3%	-7%
O=c1[nH]cc(CCc2ccccc2)c2ncncc12	/	/	/	?	/	0%
